From PubChem BioAssay
ELG1 DNA repair: ELG1-dependent DNA repair inhibition; HEK293T ELG1-luciferase reporter, luminescence, 16 h; DNA damage induced by 5-fluorouridine; Potency, µM (series often up to 46.1 µM), usual class: inhibitors; actives 2.3% (n = 330,000); AID 504467; further: nearly all actives have a fitted effect of over 55% in size
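Overnight (16 hr) co-exposure of 2,000 cells/well to 5-fluorouridine and compound at 37 °C preceded detection. Luciferase was quantified via ONE-Glo luminescence; loss of signal denotes inhibition.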
MCF10A rereplic: inducers of DNA re-replication in MCF 10A breast cells. MCF 10A DNA re-replication, Hoechst nuclear intensity, 48 h. Potency, µM (titrated, usually from 46.1 µM), hits mostly activators. actives 2.9% (n = 350,000). AID 624296; further: nearly all actives have a fitted effect of over 50% in size
KB-V1 MDR tox: KB-V1 MDR subline cytotoxicity. KB-V1 MDR cells viability, CellTiter-Glo, 72 h. actives 3.4% (n = 400,000). Potency, µM (top dose mostly 46.1 µM), actives largely listed as cytotoxic. AID 1347076; further: nearly all actives have a fitted effect of over 60% in size
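KB-V1 cells (P-gp-expressing MDR subline of KB-3-1) in phenol-red-free DMEM with 10% FBS were exposed to library compounds over a concentration series for 72 h at 37 degrees C. Viability read by CellTiter-Glo luminescence; concentration-effect curves fitted after normalization.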
SW480 rerep: induces DNA re-replication in SW480 colon adenocarcinoma cells | SW480 DNA re-replication, Hoechst DNA content imaging, 48 h | Potency, µM (highest dose often 46.1 µM), usual class: activators | actives 1.8% (n = 340,000) | AID 624297; further: nearly all actives have a fitted effect of over 55% in size
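Hoechst fluorescence of nuclei (405 nm excitation, 500-530 nm emission) measured by plate-scanning imager after 48 hr compound exposure at 37 C; re-replication scored as increased number of nuclei with elevated intensity.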
KB-3-1 tox: kills parental KB-3-1 adenocarcinoma cells; Potency, µM (highest dose often 46.1 µM), actives largely listed as cytotoxic; actives 1.4% (n = 400,000); KB-3-1 viability, CellTiter-Glo ATP luminescence, 72 h; AID 1347075; further: nearly all actives have a fitted effect of over 60% in size
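KB-3-1 parental drug-naive adenocarcinoma cells in DMEM/10% FBS, incubated 72 h at 37 C with pin-transferred compounds across a concentration series. Viability by CellTiter-Glo luminescence; concentration-response curves fitted after normalization.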
Of the large screens only hits and unclear results are named; the others gave an inactive call. This is a sample that favours compounds with a hit; in the whole collection about 8.2% have one here. The call rests on the fitted dose curve; in most records, active means well fitted curve in the direction sought with a large enough effect; inconclusive means small, poorly fitted or top-dose-only effect, or another doubt; inactive means no such curve, though single readings can be large; an effect the other way counts as inactive or inconclusive.

COc1cc(CNCc2ccccn2)ccc1OCc1cccc(Cl)c1	MCF10A rereplic 13µM, SW480 rerep inconclusive
O=S(=O)(O)c1cccc2cccc(Nc3ccccc3)c12	MCF10A rereplic 21µM, SW480 rerep 16µM (no result: ELG1 DNA repair)
O=C(Nc1nnc([C@@H]2C[C@H](O)[C@@H](CO)O2)s1)c1c(F)cccc1F	none (no result: ELG1 DNA repair, MCF10A rereplic, SW480 rerep)
Cc1cccc(N(C(=O)c2nsc(Cl)c2Cl)C(C(=O)NC2CCCC2)c2ccc(O)cc2)c1C (centres undefined)	ELG1 DNA repair inconclusive, KB-V1 MDR tox 21µM, SW480 rerep inconclusive, KB-3-1 tox inconclusive
CCOC(=O)N1CCN(Cc2nc3c(c(=O)n(C)c(=O)n3C)n2Cc2cccc(C)c2)CC1	ELG1 DNA repair 18.4µM
CC(=O)Nc1cc[n+](CC(=O)c2ccc(Cl)cc2)cc1	KB-V1 MDR tox inconclusive
CN(C)c1ccc(C(C(=O)NCC2CCCO2)N(C(=O)c2snc(C(N)=O)c2N)c2ccccc2)cc1 (centres undefined)	ELG1 DNA repair inconclusive, MCF10A rereplic inconclusive
COCCn1c(SCc2nc3ccccc3c(=O)[nH]2)nc2ccccc2c1=O	KB-V1 MDR tox inconclusive
CC(C)CC(=O)NC(c1cccs1)c1ccc2cccnc2c1O (centres undefined)	MCF10A rereplic inconclusive, SW480 rerep 0.82µM, KB-3-1 tox inconclusive
CCOC(=O)c1cnc2c(OC)cccc2c1N1CCN(c2ccc(OC)cc2)CC1	ELG1 DNA repair inconclusive
O=C(C=Cc1ccccc1)c1cc(Br)ccc1O	MCF10A rereplic inconclusive, SW480 rerep inconclusive (no result: ELG1 DNA repair)
COc1ccc(Nc2nc(C(C)(C)C)nc3c2nnn3Cc2ccccc2Cl)cc1OC	MCF10A rereplic inconclusive, KB-V1 MDR tox inconclusive, KB-3-1 tox inconclusive (no result: ELG1 DNA repair)
COc1ccc(OCCSc2nnc(CCNC(=O)c3ccc(OC)cc3)n2C)cc1	KB-V1 MDR tox 18.4µM
C=CCN1C=C/C(=C\C=C(C#N)C#N)c2ccccc21	ELG1 DNA repair inconclusive
COc1ccc(OC)c(/C(O)=C/C(=O)C(=O)Nc2ccccc2OC)c1	KB-V1 MDR tox 9.2µM
CCc1ccccc1NC(=O)c1ccc2c(c1)nnn2C1CCCC1	none (no result: ELG1 DNA repair, MCF10A rereplic, SW480 rerep)
NC(=O)N/N=C/c1c(Sc2nnnn2-c2ccccc2)nc2ccccn2c1=O	ELG1 DNA repair inconclusive, MCF10A rereplic 15µM, SW480 rerep 7.3µM, KB-3-1 tox inconclusive
CN(C(=O)COC(=O)C1(C)CC1(Cl)Cl)c1c(N)n(Cc2ccccc2)c(=O)[nH]c1=O (centres undefined)	KB-V1 MDR tox inconclusive
O=C(/C=C1\NC2(CCCC2)Cc2ccccc21)C(=O)N/N=C/c1ccc(O)c(O)c1	ELG1 DNA repair 23µM, MCF10A rereplic inconclusive, KB-V1 MDR tox inconclusive, SW480 rerep inconclusive, KB-3-1 tox inconclusive
CC(C)(C)OC(=O)NCC(=O)Oc1cc2oc(=O)cc(-c3ccccc3)c2cc1Cl	ELG1 DNA repair inconclusive, MCF10A rereplic 23µM, SW480 rerep 21µM
CN1C(=O)COc2ccc(C(=O)c3oc4ccccc4c3-c3cnc4c(c3)COc3ccccc3-4)cc21	ELG1 DNA repair 9.2µM (no result: MCF10A rereplic, KB-V1 MDR tox, SW480 rerep, KB-3-1 tox)
COc1ccc(C2N=C(c3ccccc3)NC(c3ccccc3)=N2)cc1	MCF10A rereplic 2.6µM, KB-V1 MDR tox inconclusive, SW480 rerep inconclusive
COC(=O)c1c(N2C(=O)Nc3ccccc3N2O)sc(C)c1C	none
CC(=O)NC(Cc1ccc(C)cc1)C(=O)NC1CCN(C(=O)NCc2ccccc2)CC1 (centres undefined)	none
CC(c1nc2ccccc2c(=O)[nH]1)N1CCN(S(=O)(=O)c2ccc(F)c(Cl)c2)CC1 (centres undefined)	none (no result: ELG1 DNA repair, MCF10A rereplic, SW480 rerep)
Cc1ccc(/C=C2\Sc3ccccc3C2=O)s1	ELG1 DNA repair inconclusive, MCF10A rereplic 23µM
COc1ccc(S(=O)(=O)N2CCCCC2)cc1NC(=O)C1CC1	KB-3-1 tox inconclusive
Cc1ccc(-n2nc3ccc(NC(=O)C(C)C)cc3n2)cc1	ELG1 DNA repair inconclusive, KB-3-1 tox inconclusive
Cc1ccc(OCC(=O)NCCNC(=O)c2ccncc2)cc1C	ELG1 DNA repair inconclusive
O=C(/C=C/c1ccc(Cl)cc1)Nc1cccc([S+](=O)([O-])Nc2ccccc2F)c1	none (no result: ELG1 DNA repair, MCF10A rereplic, SW480 rerep)
O=C(Nc1ccccc1)c1nnsc1S(=O)c1ccc(Cl)cc1 (centres undefined)	MCF10A rereplic inconclusive, SW480 rerep 23.1µM, KB-3-1 tox inconclusive
O=C(NCCc1ccccc1)C1CCC(CNS(=O)(=O)c2cccc3cccnc23)CC1 (centres undefined)	none
Cc1ccc(-c2ccc(=O)[nH]n2)cc1	KB-V1 MDR tox inconclusive
O=C(COc1ccc(Br)cc1Cl)N1CCN(c2ncccn2)CC1	none
Cc1ccc(/C=C/c2onc(C)c2S(=O)(=O)N2CCC(C(=O)N3CCCCC3)CC2)cc1	ELG1 DNA repair inconclusive
O=S(=O)(Nc1nccs1)c1ccc(F)cc1	ELG1 DNA repair inconclusive, MCF10A rereplic 2.3µM
Cc1ccc(NC(=O)CN2C(=O)C(C)Oc3ccccc32)nc1 (centres undefined)	KB-V1 MDR tox 15µM
CCn1c(SCC(N)=O)nnc1-c1ccc2[nH]c(C)c(C)c2c1	KB-V1 MDR tox 21µM, KB-3-1 tox 5.8µM
O=C(Nc1ccncc1)Nc1cccc(C(F)(F)F)c1	ELG1 DNA repair inconclusive
COc1ccc2cc(/C=N/NC(=O)c3ccc(CN(c4cccc(Cl)c4Cl)S(C)(=O)=O)cc3)c(Cl)nc2c1	MCF10A rereplic inconclusive, KB-V1 MDR tox inconclusive, KB-3-1 tox 2.6µM
CS(=O)(=O)N(CC(=O)Nc1ccc(C(N)=O)cc1)C1CCCCC1	none
CCOC(=O)c1c(NC(=O)C(NCCN(C)C)c2ccccc2)sc2c1CCCC2 (centres undefined)	MCF10A rereplic 18µM, SW480 rerep inconclusive, KB-3-1 tox inconclusive
Cc1cc(N2CCN(c3nc4ccccc4s3)CC2)n2ncnc2n1	ELG1 DNA repair inconclusive, KB-V1 MDR tox 1.03µM, KB-3-1 tox 2.59µM
Cn1cnnc1SCC(=O)Nc1ccc(F)cc1	KB-V1 MDR tox inconclusive
CCc1c(C(=O)NC2CCCCC2)[nH]c(C)c1C(C)=O	KB-V1 MDR tox 18.4µM
COc1cccc(/C=N/NC(=O)Cn2ccnc2C)c1	none
O=C(Cc1ccc(F)cc1)N/N=C/c1ccc(-c2ccc(Cl)c(C(=O)O)c2)o1	MCF10A rereplic inconclusive
CSc1cccc(NC(=O)CN(Cc2ccc(Cl)cc2)S(C)(=O)=O)c1	KB-V1 MDR tox 11.6µM
Cc1cc(N2CCC(C)CC2)nc(NCc2ccccc2)n1	ELG1 DNA repair inconclusive, SW480 rerep 0.52µM, KB-3-1 tox 13µM
CN(Cc1ccccc1)C(C(=O)NC1CCCCC1)c1ccc(Cl)cc1 (centres undefined)	none (no result: ELG1 DNA repair, MCF10A rereplic, SW480 rerep)
O=C(NCC1CCCO1)c1cc2n(n1)C(C(F)(F)F)CC(c1ccc(Br)cc1)N2 (centres undefined)	KB-V1 MDR tox 8.2µM
Cc1nc(N2CCN(c3ccccn3)CC2)c2c(C)c(C(=O)Nc3ccc(F)cc3F)sc2n1	ELG1 DNA repair 12µM, MCF10A rereplic inconclusive, KB-V1 MDR tox 12µM, SW480 rerep inconclusive
COC(CNC(=O)C1CCCN(S(=O)(=O)c2c(C)noc2/C=C/c2cccs2)C1)OC (centres undefined)	MCF10A rereplic 3.7µM
CCc1oc2ccccc2c1C(=O)c1cc(I)c(O)c(I)c1	MCF10A rereplic 3.8µM (no result: ELG1 DNA repair, KB-V1 MDR tox, KB-3-1 tox)
Cc1ccc(CN2CCSc3ccc(C(=O)N4CCN(c5ccc(Cl)cc5)CC4)cc32)cc1	KB-V1 MDR tox inconclusive (no result: ELG1 DNA repair, MCF10A rereplic, SW480 rerep)
